Experimental data published in PubChem BioAssay (NCATS).
Records with an inconclusive call do not appear. The source made the active and inactive calls. Calls come from the whole dose curve; as a rule, active = well fitted curve in the direction sought with a large enough effect; inconclusive = small, poorly fitted or top-dose-only effect, or another doubt; inactive = no such curve, though single readings can be large; an effect the other way counts as inactive or inconclusive.

Columns and labels:
[1] = OV-KATE Cancer Cell Toxicity qHTS against the NCATS CANVASS Library (AID 1347345)
How it was run: (§1)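 Following a 4 h pre-incubation of 1000 seeded cells, compounds were pinned in an 11-pnt dilution series and left for 72 h; viability then came from CellTiter-Glo.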

[2] = HPAF-II Cancer Cell Toxicity qHTS against the NCATS CANVASS Library (AID 1347346); note: nearly all actives have a fitted effect of over 55% in size
How it was run: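 Luminescence from CellTiter-Glo, added after 72 h compound exposure and a 15 min room-temperature incubation, served as the viability readout. HPAF-II cells (1000/well) received an 11-point concentration series.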

[3] = UWB1.289 Cancer Cell Toxicity qHTS against the NCATS CANVASS Library (AID 1347347); note: nearly all actives have a fitted effect of over 60% in size
How it was run: as §1

[4] = OV-SAHO Cancer Cell Toxicity qHTS against the NCATS CANVASS Library (AID 1347348); note: nearly all actives have a fitted effect of over 55% in size
How it was run: as §1

[5] = Panc-1005 Cancer Cell Toxicity qHTS against the NCATS CANVASS Library (AID 1347349); note: nearly all actives have a fitted effect of over 60% in size
How it was run: as §1

[6] = SW1088 Cancer Cell Toxicity qHTS against the NCATS CANVASS Library (AID 1347350); note: nearly all actives have a fitted effect of over 75% in size
How it was run: as §1

[7] = U-118MG Cancer Cell Toxicity qHTS against the NCATS CANVASS Library (AID 1347351); conditions: U-118MG viability, CellTiter-Glo luminescence, 72 h; at 38.3 µM (top of the series)
From the text: (§2) Natural products and their derivatives continue to be wellsprings of nascent therapeutic potential. However, many laboratories have limited resources for biological evaluation, leaving their previously isolated or synthesized compounds largely or completely untested. To address this issue, the Canvass library of natural products was assembled (https://tripod.nih.gov/canvass), in collaboration with academic and industry researchers, for quantitative high-throughput screening (qHTS) across a diverse set of cell-based and biochemical assays. The pure (>85% purity by liquid chromatography/mass spectrometry [LC/MS]) Canvass library of 346 natural products were submitted by 45 academic laboratories and companies around the world. […] The library was formatted into 1536-well plates and evaluated in 50 qHTS (in an 11-pnt concentration series) bioassays with broad scope of disease-relevant mechanisms. The resulting data set from 50 different assays was then systematically analyzed to identify overall trends and specific natural products with interesting biological activities. […]
Cancer Cell Toxicity protocol for cell lines COV-362, OV-KATE, OV-SAHO, UWB1.289, UWB1.289-WTBRCA1, HEK-293, HPAF-II, Panc-1005, SW1088, or U-118MG. […] Luminescence signal was acquired via the ViewLux plate reader (PerkinElmer) using a clear filter, 2 second exposure and 2x binning settings.

[8] = COV-362 Cancer Cell Toxicity qHTS against the NCATS CANVASS Library (AID 1347352)
How it was run: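 Luminescent ATP read-out (CellTiter-Glo, 15min at room temperature) measures survival after cells face an 11-point compound series for 72 hours at 37 degrees C/5% CO2.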

[9] = A2780 Cisplatin Sensitive Ovarian Cancer Cell Toxicity qHTS against the NCATS CANVASS Library (AID 1347353); conditions: A2780 ovarian cancer viability, ATPLite luminescence, 72 h; at 46.1 µM (top of the series); note: nearly all actives have a fitted effect of over 60% in size
From the text: Natural products and their derivatives continue to be wellsprings of nascent therapeutic potential. However, many laboratories have limited resources for biological evaluation, leaving their previously isolated or synthesized compounds largely or completely untested. To address this issue, the Canvass library of natural products was assembled (https://tripod.nih.gov/canvass), in collaboration with academic and industry researchers, for quantitative high-throughput screening (qHTS) across a diverse set of cell-based and biochemical assays. The pure (>85% purity by liquid chromatography/mass spectrometry [LC/MS]) Canvass library of 346 natural products were submitted by 45 academic laboratories and companies around the world. We collected pure natural products to circumvent deconvolution and structure elucidation due to time and resource limitations. The library was formatted into 1536-well plates and evaluated in 50 qHTS (in an 11-pnt concentration series) bioassays with broad scope of disease-relevant mechanisms. The resulting data set from 50 different assays was then systematically analyzed to identify overall trends and specific natural products with interesting biological activities. […]
Cancer Cell Toxicity protocol 1. […] Luminescence signal was acquired via the ViewLux plate reader (PerkinElmer) using a clear filter, 2 second exposure and 2x binning settings.

[10] = UWB1.289-WTBRCA1 Cancer Cell Toxicity qHTS against the NCATS CANVASS Library (AID 1347354); conditions: UWB1.289-WTBRCA1 viability, CellTiter-Glo luminescence, 72 h; at 38.3 µM (top of the series)
From the text: as §2
Cancer Cell Toxicity COV-362, OV-KATE, OV-SAHO, UWB1.289, UWB1.289-WTBRCA1, HEK-293, HPAF-II, Panc-1005, SW1088, and U-118MG-screen protocol. […] Luminescence signal was acquired via the ViewLux plate reader (PerkinElmer) using a clear filter, 2 second exposure and 2x binning settings.

Measured: outcome

NCC(O)c1ccc(O)cc1 (stereo not given)
inactive: all assays above
